{"source": "PubChem BioAssay AID651906", "about": "(Vanderbilt Specialized Chemistry Center, 2012)", "biological_target": "Protein deacetylase HDAC6 (Homo sapiens) (UniProt Q9UBN7)", "sequence (Q9UBN7 whole entry, looked up)": "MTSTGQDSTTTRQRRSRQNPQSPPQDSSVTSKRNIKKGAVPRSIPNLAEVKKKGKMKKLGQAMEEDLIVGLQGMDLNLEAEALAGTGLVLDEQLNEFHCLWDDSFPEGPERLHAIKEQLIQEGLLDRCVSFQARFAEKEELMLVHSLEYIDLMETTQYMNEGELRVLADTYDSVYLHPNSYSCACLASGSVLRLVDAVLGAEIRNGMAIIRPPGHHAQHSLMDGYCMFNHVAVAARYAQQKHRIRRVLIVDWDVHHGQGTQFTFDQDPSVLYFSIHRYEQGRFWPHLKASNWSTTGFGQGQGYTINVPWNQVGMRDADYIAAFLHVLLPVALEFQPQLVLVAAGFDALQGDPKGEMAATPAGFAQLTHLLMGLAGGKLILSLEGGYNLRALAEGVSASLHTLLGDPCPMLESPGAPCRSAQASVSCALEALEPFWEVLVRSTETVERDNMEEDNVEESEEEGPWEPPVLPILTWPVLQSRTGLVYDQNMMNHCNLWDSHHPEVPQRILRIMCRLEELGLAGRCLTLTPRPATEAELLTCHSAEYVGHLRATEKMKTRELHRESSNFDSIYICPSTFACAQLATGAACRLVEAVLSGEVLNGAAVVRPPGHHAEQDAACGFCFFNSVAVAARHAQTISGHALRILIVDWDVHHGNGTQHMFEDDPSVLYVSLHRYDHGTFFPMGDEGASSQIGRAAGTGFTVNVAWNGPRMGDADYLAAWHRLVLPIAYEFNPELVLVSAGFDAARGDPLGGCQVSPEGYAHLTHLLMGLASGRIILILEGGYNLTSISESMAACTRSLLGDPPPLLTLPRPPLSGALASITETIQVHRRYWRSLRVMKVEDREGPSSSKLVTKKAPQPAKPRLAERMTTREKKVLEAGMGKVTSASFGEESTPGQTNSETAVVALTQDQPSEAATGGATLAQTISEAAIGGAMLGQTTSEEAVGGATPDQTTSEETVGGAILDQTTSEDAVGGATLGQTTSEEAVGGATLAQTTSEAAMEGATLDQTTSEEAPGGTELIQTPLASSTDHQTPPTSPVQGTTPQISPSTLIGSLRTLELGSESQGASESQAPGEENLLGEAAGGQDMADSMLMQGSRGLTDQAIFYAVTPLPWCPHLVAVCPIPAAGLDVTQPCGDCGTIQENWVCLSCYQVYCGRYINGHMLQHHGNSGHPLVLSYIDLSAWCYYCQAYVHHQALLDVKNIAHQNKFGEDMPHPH", "assay": "HDAC6 deacetylase inhibition, profiling panel, selectivity assay for E-cadherin restoration project, biochemical, human (AID 651906)", "settings": "recombinant HDAC6, fluorogenic peptide substrate; series mostly up to 10 µM", "note": "Activity calls are given as the source filed them. How the calls were made is not given here.", "data": [{"smiles": "O=C(NCCCNC(=O)c1ccc[nH]c1=O)c1cc(-c2ccccc2)on1", "values": [{"measurement": "outcome", "value": "inactive"}]}]}
